Bioassay records from PubChem BioAssay.
Only some compounds are listed: those with a hit (about 12% of all), similar ones and a draw of the others.
Arbovirus anti – blocks arbovirus infection | arbovirus infection cell-based antiviral screen | 0.37% of 200,000 active | AID 1251 | inhibition, % at 10 µM; in the data active = inhibition above about 30%
L major viab – inhibitors of Leishmania major promastigote growth; inhibition, % at 10 µM; Leishmania major promastigotes, resazurin fluorescence viability; AID 1063; 9% of 200,000 active; in the data active = inhibition above about 50%;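 also: promastigotes grown with compound for 44 hours at 28 °C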
CHOP inh – blocks CHOP induction under ER stress. CHO-K1 CHOP-promoter luciferase, tunicamycin-induced, 15-18 h. inhibition, % at 10 µM. 3.8% of 220,000 active. AID 2732;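 active = compounds that reduced the stress-induced luciferase reporter signal by more than about 70% of percent inhibition, limit read from the data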;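 also: 0% = tunicamycin plus vehicle and 100% = wells without tunicamycin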
WT yeast gro inh – growth inhibition of WT yeast, mitochondrial fusion screen; mitochondrial fusion phenotypic screen, WT strain; inhibition, % at 10 µM; 2.1% of 190,000 active; AID 1362; in the data active = inhibition above about 58%; tested in S. cerevisiae
* = called active by the depositor; . = not tested or not shown.

SMILES | Arbovirus anti | L major viab | CHOP inh | WT yeast gro inh
Cc1ccc(C(=O)c2oc3nc(C)cc(C)c3c2N)cc1 | -2 | 64* | 25 | 31
CCn1c2ccccc2c2cc(NC(=O)CSc3nnc(-c4ccccc4)o3)ccc21 | -10 | 85* | 56 | .
CCOC(=O)C1CCCN(CCC(=O)Nc2ccc(F)c(F)c2)C1 (stereo not given) | 1 | 43 | 6 | 2
COc1ccc(N=Cc2cc3c(cc2O)OC(N)=C(C#N)C3c2ccccc2)cc1 (stereo not given) | -4 | 6 | 80* | -3
CC(Sc1nnc(NC2CCCCC2)s1)C(=O)Nc1ccc2c(c1)C(=O)c1ccccc1C2=O (stereo not given) | -3 | 66* | 24 | 21
CC(=O)Cc1cc(O)c2ccccc2c1OC(=O)c1ccccc1 | -22 | 25 | 13 | 22
O=S(=O)(NCCc1ccccc1)c1ccc(Cl)nc1 | -1 | 48 | 16 | 1
O=C1C(C2=NC(c3ccccn3)C3C(=O)N(c4ccccc4)C(=O)C23)=C(O)c2ccccc21 (stereo not given) | . | . | -13 | .
CCCOc1ccc(C2NC(=O)NC2=O)cc1 (stereo not given) | -3 | -8 | 10 | 10
CC(C)C(=O)Nc1ccc(C(=O)NNC(=O)CCCOc2ccc(Cl)cc2Cl)cc1 | -5 | -12 | 0 | 79*
CC(=O)c1ccc(C)cc1OC(=O)c1cccc(F)c1 | 16 | -6 | 3 | 3
CSC(=S)N/N=C/c1ccc(Br)cc1 | -7 | 7 | 66 | 68*
C=CCN1C(=O)CSC1=Nc1cccc(O)c1 | 4 | 2 | 27 | -4
Cc1cc(C(=O)CSc2nnc(N)s2)c(C)n1Cc1cccs1 | -35 | -3 | 45 | -13
COc1ccc(N2CCN(S(=O)(=O)c3ccc4c(c3)CCCC4)CC2)c([N+](=O)[O-])c1 | 19 | 12 | 71* | -6
CCOCCCNC(=O)/C(C#N)=C/c1cc(C)c(O)c(C)c1 | -12 | 3 | -17 | -1
Cc1ccc(-c2nc(P(=O)(c3ccccc3)c3ccccc3)c(N3CCOCC3)o2)cc1 | -27 | 21 | 8 | 6
CCCCCC1CCC(c2ccc(C(N)=O)cc2)CC1 (stereo not given) | 4 | -7 | -13 | -13
COc1ccccc1N1CCN(S(=O)(=O)Cc2ccccc2Cl)CC1 | -9 | 27 | 33 | 20
COc1ccc(N2CCN(C(=O)NC3CC(=O)N(c4ccc(OC)cc4)C3)CC2)cc1 (stereo not given) | 21 | -3 | 11 | 2
O=C(NCCCN1CCOCC1)c1sc2ccccc2c1Cl | -1 | 80* | 6 | 3
O=C(Nc1ccccc1)Nc1ccc(C(=O)N2CCOCC2)cc1 | -8 | -5 | -25 | -12
O=c1c2nnn(-c3ccccc3)c2ncn1C/C=C/c1ccccc1 | 3 | -10 | 12 | 2
C/C(=N\N=C(N)N)c1cccc([N+](=O)[O-])c1 | 3 | 64* | -10 | 4
O=C1CC(c2cccc([N+](=O)[O-])c2)c2c(ccc3ccccc23)N1 (stereo not given) | -11 | 100* | 22 | -18
SMILES | Arbovirus anti | L major viab | CHOP inh | WT yeast gro inh
Oc1ccc(CNCC2COc3ccccc3O2)cc1 (stereo not given) | 12 | 88* | -9 | -2
CCc1ccc2[nH]c(=O)c(CN(Cc3ccccc3OC)Cc3nnnn3Cc3ccco3)cc2c1 | -23 | 99* | 74* | -11
O=C(CC12CCC(CC1)C2)NCc1ccc2c(c1)OCO2 | -20 | -1 | 8 | 1
CCOC(=O)Nc1ccc2c(c1)nc(CN1CCCCC1)n2C | -2 | 0 | -5 | -8
O=[N+]([O-])c1ccc(Nc2c3ccccc3nc3ccccc23)cc1 | -34 | 57* | 70 | 77*
O=C(CN(C(=O)C1CSC(=O)C1)c1cccc(F)c1)NC1CCCC1 (stereo not given) | 10 | -9 | 5 | 9
CCOCc1c(C(=O)NC2CCCCCC2)oc2ccccc12 | 10 | 11 | 23 | 6
CN(CC(=O)NCc1ccccn1)S(=O)(=O)c1ccc2ccccc2c1 | 16 | -5 | 13 | 2
CCOC(=O)c1c(/N=C/C2=C(O)CC(C)(C)CC2=O)sc2c1CCCC2 | . | . | 36 | .
COc1ccc(C2(CNS(=O)(=O)c3ccccc3)CCOCC2)cc1 | 0 | 41 | -10 | 2
Cc1cc2nc(C)n(CCCNC(=O)Nc3ccc(F)cc3)c2cc1C | 1 | 91* | 2 | 0
O=C(Nc1ccc(S(=O)(=O)NCc2ccco2)cc1)c1ccc2ccccc2n1 | -1 | 52* | 29 | 21
Cc1ccc(N=C2C(=S)N(c3ccc(C)cc3)C(=N)N2/N=C/c2ccc(Cl)cc2)cc1 | 7 | 100* | 50 | 25
COc1ccccc1N(C)S(=O)(=O)c1ccc(Cl)c(C(=O)OCc2c(C)noc2C)c1 | 12 | 53* | 3 | 20
CC(=O)Nc1ccc2c(c1)nc1n2CCN(C2CCCCC2)C1 | 1 | 7 | -3 | -4
COc1ccc2c(c1)-c1c(sn(-c3ccc(OC)c(OC)c3)c1=S)C(C)(C)N2 | -26 | 19 | 80* | 27
COCCn1c(=S)[nH]c2ccc(N(C)C)cc2c1=O | 6 | 1 | 4 | 8
COc1cccc(NC(=O)c2cc(-c3ccncc3)nc3c(C)cc(C)cc23)c1 | 10 | 55* | 42 | 19
Cc1cccc2c(N=Nc3ccc(S(=O)(=O)Nc4cccc(Cl)c4)cc3[N+](=O)[O-])c(O)[nH]c12 | 7 | 41 | 17 | 18
C/C(=N\NC(=O)Cc1c[nH]c2ccccc12)c1ccc2ccccc2c1 | 12 | 55* | 81* | 6
CCCCOC(=O)c1ccc(S(N)(=O)=O)o1 | 6 | 16 | 2 | -23
c1ccc2c(c1)[nH]c1c(N3CCN(C4CCCCC4)CC3)ncnc12 | 3 | 78* | 33 | 2
CCN1CCN(Cc2cccc(Oc3ccc(Cl)cc3)c2)CC1 | -11 | 96* | -18 | 18
NNc1cc([N+](=O)[O-])cc2c1C(=O)N(Cc1ccccc1)S2=O (stereo not given) | 2 | -6 | 3 | -8
C=CCn1c(=N)n(CC(O)COc2ccccc2OC)c2ccccc21 (stereo not given) | -10 | 39 | 33 | 11
SMILES | Arbovirus anti | L major viab | CHOP inh | WT yeast gro inh
COc1ccccc1-c1nnc(NC(=O)c2ccc(S(=O)(=O)N(C)C)cc2)o1 | -13 | 15 | 85* | 3
Cc1sc2nc3c4ccccc4c(NCc4ccco4)nn3c(=O)c2c1C | -3 | 9 | -33 | 63*
Nc1nc(SCC(=O)Nc2ccc3c(c2)OCO3)n[nH]1 | 1 | -1 | -2 | 0
COc1ccc(S(=O)(=O)N2CCCC2C(=O)Nc2ccc(O)cc2)cc1 (stereo not given) | -9 | -7 | -1 | 7
CC1CC2(CCCCC2)N2C(=O)C(=O)c3cccc1c32 (stereo not given) | -32 | 49 | 75* | .
CCn1ncc(CN2CCCC(CNC(=O)c3ccc(F)cc3)C2)c1C (stereo not given) | 2 | -1 | 6 | 2
Cc1cc(C)n(-c2cc(N3CCN(C(=O)c4ccccc4C)CC3)ccc2[N+](=O)[O-])n1 | . | -4 | . | .
CCOC(=O)C1(Cc2ccc(OC)cc2)CCN(S(C)(=O)=O)CC1 | 4 | -4 | 55 | -3
CC(C)Oc1ccc(/C=C/C(=O)NCC2COc3ccccc3O2)cc1 (stereo not given) | . | . | 13 | .
CCOC(=O)N1CCC(NC(=O)C2CCN(C(=O)c3cc4oc(C)cc4n3Cc3c(F)cccc3Cl)CC2)CC1 | 1 | 75* | 12 | 20
CCC(=O)N1CCN(c2ccc(OC)cc2[N+](=O)[O-])CC1 | -1 | -2 | 15 | 5
